Rows were chosen to be rich in hits. Some 2.1% of all compounds tested hit in one or more screens of this group.
aSyn yeast inh = qHTS of alpha-syn Inhibitors | Potency, µM (highest dose often 46.1 µM), for inactives: at the highest dose growth rescue (activation), actives largely listed as activators | 370,000 compounds, 0.14% hits | Yeast expressing alpha-synuclein, growth rescue, BacTiter-Glo, 24 h | AID 652106, 2013; also: % of control where 0% means no effect; nearly all actives have a fitted effect of over 65% in size
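Screening used galactose-induced yeast with toxic alpha-synuclein levels, exposed to compound for 24 hr at 30 deg C. Cell growth, read with BacTiter-Glo luminescence, gave the measured signal.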
TDP-43 yeast inh = qHTS of TDP-43 Inhibitors; TDP-43 expressing yeast growth rescue, BacTiter-Glo, 24 h; Potency, µM (titrated, usually from 46.1 µM), for the others: top-dose growth rescue (activation), actives largely listed as activators; 410,000 compounds, 1.8% hits; AID 652104, 2013; also: % of control where 0% means no effect; nearly all actives have a fitted effect of over 50% in size
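In this qHTS, compounds that restore growth of yeast expressing TDP-43 appear as activators. Cells (OD600=0.02, galactose medium, raffinose-pregrown) are incubated with compound 24 hr at 30 deg C and growth is quantified by BacTiter-Glo.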
Abeta rescue = qHTS for compounds that reverse cellular toxicity of Amyloid beta (A-beta) peptide in yeast: Primary Screen. yeast expressing A-beta42, growth rescue, OD600, 48 h; response scale: 0% DMSO, 100% iron-clioquinol control. Potency, µM (series often up to 46.1 µM), usual class: activators. 410,000 compounds, 0.063% hits. AID 1347071, 2019; also: nearly all actives have a fitted effect of over 55% in size
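Yeast growth medium received pinned compounds, then yeast cells expressing toxic A-beta were added; plates incubated at 30 C for 48 hr. Growth read as absorbance at 600 nm, normalized to DMSO and equimolar FeCl3 plus clioquinol controls.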
FUS suppressor = qHTS for Suppressors of FUS Proteinopathy: Primary screen using FUS-linked yeast assay | S. cerevisiae FUS-expressing, growth rescue, OD600, 24 h | Potency, µM (series often up to 76.6 µM), most hits filed as activators | 390,000 compounds, 0.24% hits | AID 1347120, 2019;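 also: plate controls were DMSO vehicle for no effect and reference control for full effect; nearly all actives have a fitted effect of over 55% in size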
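Read-out: OD at 600 nm after 24hr at 30C, reporting rescue of FUS-induced yeast toxicity. Cells at OD 0.005 in galactose (2%) minimal medium; compounds tested in a dilution series; CP55940 titration from 92uM final as control.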
Active calls of the source: *; i = inactive; ? = inconclusive; nt = no result shown; [ ] = another dose, or the depositor's remark. Calls follow the shape of the dose curve; as a rule, active = well fitted curve in the direction sought with a large enough effect; inconclusive = small, poorly fitted or top-dose-only effect, or another doubt; inactive = no such curve, though single readings can be large; an effect the other way counts as inactive or inconclusive. Potency is read from the fitted curve at half-maximal effect.

SMILES	aSyn yeast inh	TDP-43 yeast inh	Abeta rescue	FUS suppressor
CCOC(=O)N1CCN(S(=O)(=O)c2ccc(C(=O)NNc3nc4cc(C)cc(C)c4s3)cc2)CC1	1.5%	5.62µM*	i	i
CNc1cncc(-c2ccc(F)c(F)c2)n1	23.3%	?	i	i
Cc1ccoc1C(=O)NCc1occc1C(=O)O	-3.7%	5.4%	i	i
O=C(CN1CCN(Cc2ccccc2Cl)C1=O)NCc1ccccc1Cl	nt	25.4%	i	i
Cc1ccc(C2=CC(c3ccccc3C)n3c(nc4ccccc43)N2)cc1 (stereo not drawn)	nt	10µM*	i	i
N#C/C(=C\c1cccnc1)c1ccc([N+](=O)[O-])cc1	2.6%	11.2µM*	i	i
CCC(C)NC(=O)c1ccc2c(c1)N=C(C)c1cc(C)ccc1S2 (stereo not drawn)	nt	-9.2%	i	?
Cc1ccc(SCCC(=O)OCn2nnc3ccccc3c2=O)cc1	3.6%	35.5µM*	i	i
COCCNC(=O)C1(C)CCN(C(=O)COc2ccc(Cl)cc2Cl)C1 (stereo not drawn)	-9.3%	3.0%	i	i
OC(c1ccc(F)c(F)c1)c1nc(-c2cccc(F)c2)cs1 (stereo not drawn)	19.6%	22.4µM*	i	i
Cc1ccc(Cl)cc1N1CCN(C(=O)c2cnn(C)c2C2CCN(C(=O)OC(C)(C)C)CC2)CC1	nt	22.4µM*	i	?
COc1ccc(C2=C(c3ccc([N+](=O)[O-])cc3)C(=O)OC2)cc1	-5.0%	-8.0%	i	i
CCc1ccc(Nc2nnc(SCC(=O)NCCN3C(=O)CSC3=O)s2)cc1	-10.4%	1.2%	i	i
O=C(NCC1COc2ccccc2O1)c1ccc(NC(=O)c2c(Cl)cccc2Cl)cc1 (stereo not drawn)	nt	nt	nt	i
CCOC(=O)NC(=O)CSc1nc(C)cc(C)c1C#N	2.0%	15.8µM*	i	i
CN(C)/[N+]([O-])=N/Oc1ccc([N+](=O)[O-])cc1C(F)(F)F	-15.3%	nt	nt	nt
O=C(Nc1cccc(C(=O)N2CCCCC2)c1)c1nsc2ccccc12	nt	35.5µM*	i	i
COc1cccc(N2CCN(C(=O)c3cc4cc(Cl)ccc4[nH]3)CC2)c1	?	12.6µM*	i	i
COCCN(CCOC)C(=O)c1cc2c(=O)n3ccccc3nc2n1C	nt	24.8%	i	i
Cc1cccc(C)c1-n1nnnc1C1c2ccccc2C(=O)N1CCC(C)C (stereo not drawn)	5.3%	0.0%	i	i
COc1cccc(-c2cc3nc(-c4ccccc4)cc(N4CCN(C(=O)c5ccoc5)CC4)n3n2)c1	5.3%	15.8µM*	i	?
O=C(Nc1nc(-c2cc3ccccc3oc2=O)cs1)c1ccco1	-7.5%	3.55µM*	i	i
O=C(Nc1ccc(-c2csc(Nc3cccc(C(F)(F)F)c3)n2)cc1)c1ccccc1	-9.7%	19.8%	i	i
CCC(=O)N1CCc2cc(CNS(=O)(=O)c3ccc(Cl)s3)ccc21	nt	12.6µM*	i	i
Cc1ccc(CN(C)C(=O)c2cccc(S(=O)(=O)N3CCc4ccccc4C3)c2)o1	1.6%[1.84 µM]	35.5µM*	i	i
SMILES	aSyn yeast inh	TDP-43 yeast inh	Abeta rescue	FUS suppressor
N#Cc1cnc(SCC(=O)NNC(=O)COc2cccc3ccccc23)nc1N	3.7%	12.2%	i	i
Cc1ccc(S(=O)(=O)N2CC(CO)=CCC2c2ccccc2)cc1 (stereo not drawn)	8.5%	20.9%	i	i
Cc1nc(CS(=O)(=O)c2ccc(Cl)cc2)cc(Sc2ccccc2Cl)n1	19.0%	35.5µM*	i	i
CCOc1cccc(/C=C/c2ccc3cccc(O)c3n2)c1O	-3.0%	11.2µM*	i	i
O=C(CSc1ccc(F)cc1)N1CCC(c2nc3ccccc3s2)CC1	27.5%	22.4µM*	i	i
O=S(NCc1ccco1)C12CC3CC(CC(C3)C1)C2 (stereo not drawn)	-12.2%	3.6%	?	i
Cc1cccc(Oc2cnn(C(C)(C)C)c(=O)c2Cl)c1	9.7%	10µM*	i	i
CCCc1nnc(NC(=O)Cn2c(=O)oc3cc(Br)ccc32)s1	-12.7%	-14.4%	i	i
Fc1ccc(-c2nc3ccc(Br)cn3c2Cc2cccc(F)c2)cc1	-8.5%	16.2%	i	i
O=C(/C=C/c1ccccc1Cl)OCC(=O)c1ccc[nH]1	-4.3%	14.2%	i	i
CCCc1ccc(S(=O)(=O)N2CCC(Oc3ccc(-n4cnnn4)cc3)CC2)cc1	nt	-1.1%	i	i
COc1ccc(-c2cc(NCc3ccc(C)cc3)n3cnnc3n2)cc1	nt	11.2µM*	i	i
CC(=O)C(C)Oc1ccc2c3c(c(=O)oc2c1C)CCCC3 (stereo not drawn)	2.2%	20µM*	i	i
CC(=O)NC(c1cccc(F)c1)c1nc(-c2cccc(C(C)C)c2)cs1 (stereo not drawn)	?	25.1µM*	i	?
CCN1CCCC1CN(Cc1cc2cc(C)ccc2[nH]c1=O)C(=O)Nc1ccccc1OC (stereo not drawn)	-0.8%	-5.8%	i	22.4µM*
O=C(Nc1ccc(Cl)c(Cl)c1)C1CCN(c2nnc(-n3cccc3)s2)CC1	nt	nt	nt	i
Cc1cccc(OCCN2CSC(=S)N(C)C2)c1	-7.9%	21.5%	i	i
COc1ccccc1NC(=O)c1cc2ccc3cccnc3c2[nH]1	nt	14.1µM*	i	?
Cc1ccc(-c2c3c(nc4sc(C(N)=O)c(N)c24)CCCC3)o1	20.2%	2.2%	i	nt
COc1cc(CC(=O)Nc2cccc(SC)c2)cc(OC)c1OC	1.2%	-1.0%	i	i
CSCCC(c1nc2ccccc2[nH]1)n1c(=O)c(-c2cc3ccccc3[nH]2)nc2ccccc21 (stereo not drawn)	-19.4%	17.8µM*	?	i
COc1ccc(C2c3[nH]c4ccc(OC)cc4c3CCN2C(=O)Nc2ccccc2)cc1 (stereo not drawn)	nt	20µM*	i	?
O=[N+]([O-])c1ccc2c(c1)/C(=N\O)c1ccccc1-2	0.5%	-2.9%	i	i
CSc1ccc(CNC(=O)C2CCN(c3nnc(-n4cccc4CNc4ccc(C)cc4)s3)CC2)cc1	nt	-4.7%	i	35.5µM*
CCOC(=O)c1ccc(S(=O)(=O)n2c(=O)oc3ccccc32)cc1	1.8%	24.4%	i	i
Cc1cccc(NC(=O)CO/N=C/c2ccc3c(c2)OCO3)c1	3.5%	0.2%	i	nt
O=C1[C@@H]2CSC(c3ccc(Cl)cc3)N2C(=O)N1c1ccccc1 (stereo partly drawn)	nt	35.5µM*	i	i
Cc1cc(C)c(S(=O)(=O)NC2CC3CCC2C3)c(C)c1 (stereo not drawn)	-13.0%	12.6µM*	i	i

From PubChem
